Screening results as filed in PubChem BioAssay.
An excerpt weighted towards active compounds, which were near 0.51% of everything screened.
E coli growth-1: E. coli V3065 growth inhibition, primary screen, counter-screen for AddAB inhibitor project, absorbance, OD600 | inhibition, % at 11.9 µM | hit rate 0.27% among 330,000 | 18 h;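 active means inhibition above the campaign's mean inhibition across all tested compounds plus 3 SD, cut at about 9.9% in these data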;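 further: uninfected addAB+ strain grown without phage in ampicillin broth; 0% = DMSO wells and 100% = ciprofloxacin 0.95 µg/ml wells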
phage Ecoli inh: growth loss of phage-infected E. coli, primary screen, RecBCD inhibitor project, absorbance, with phage, HTS; inhibition, % at 11.9 µM; hit rate 0.26% among 360,000; in the data active means inhibition above about 11%
Tat transport: E. coli Tat export inhibitors, primary screen, MC4100, TorA-mCherry reporter, fluorescence, single point; inhibition, % at 10 µM; hit rate 0.036% among 340,000; AID 488895, 2010;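 active means mean replicate inhibition at least 50% and at least half of replicates individually reaching 50%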;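 further: exported cargo escapes ClpAP degradation while cytoplasmic cargo is degraded and loses fluorescence; 0% = median of neutral control wells and 100% = median of NaSCN control wells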
AddAB inh: growth inhibition of E. coli expressing H. pylori AddAB, primary screen, AddAB inhibitor project, absorbance. inhibition, % at 11.9 µM. hit rate 0.29% among 330,000. AID 435030, 2010; in the data active means inhibition above about 12%;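 further: 0% = vehicle wells of infected cells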
E coli growth-2: E. coli growth inhibition, primary screen, OD600; hit rate 0.21% among 330,000; OD600 absorbance (test concentration not listed); Escherichia coli growth, 23 h; stronger effect = lower value; AID 1053175, 2014;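 active means OD600 absorbance below the run mean of sample wells minus 3.6 SD, in any replicate, cut at about 0.56 in these data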
AddAB confirm: growth loss of phage-infected E. coli expressing H. pylori AddAB, confirmation, AddAB inhibitor project, absorbance, E. coli V3065, T4 phage, triplicate | hit rate 64% among 880 | AID 488942, 2010 | shares compounds with AddAB inh | inhibition, % at 11.9 µM | OD; T4 phage with gene 2 nonsense mutations;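 active means mean inhibition above a set limit taken from the earlier primary screen, cut at about 13% in these data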;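 further: higher means less bacterial growth since AddAB block lets phage replicate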
RecBCD counter: growth loss of RecBCD+ E. coli with mutant T4 phage, counter-screen for AddAB inhibitor project, absorbance, V66 E. coli. shares compounds with AddAB inh. OD growth. inhibition, % at 11.9 µM. hit rate 73% among 880;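 active means mean inhibition above the mean of solvent-only control wells plus 3 SD, cut at about 4% in these data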;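 further: optical density read after an 18 h incubation at 37 °C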
Bact viability: bacterial viability inhibition counter-screen, confirmation, counter-screen for AddAB inhibitor project, absorbance; AID 488956, 2010; shares compounds with AddAB inh; inhibition, % at 11.9 µM; absorbance (AddAB counterscreen); hit rate 35% among 880; in the data active means inhibition above about 25%
RecBCD conf: growth loss of phage-infected RecBCD+ E. coli, confirmation, RecBCD inhibitor project, absorbance, E. coli V66, T4 gene 2 phage; shares compounds with phage Ecoli inh; E. coli V66 + T4 2- phage, growth OD; inhibition, % at 11.9 µM; hit rate 45% among 890;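 active means mean inhibition over triplicates exceeding the hit threshold derived in the original primary screen, cut at about 11% in these data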
Ecoli viability: E. coli viability inhibition, counter-screen for RecBCD inhibitor project, absorbance, high throughput; absorbance (OD) growth; hit rate 29% among 890; inhibition, % at 11.9 µM; shares compounds with phage Ecoli inh; AID 651983, 2013; in the data active means inhibition above about 20%;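 further: E. coli strain V66 grown with compound alone and no phage infection; 0% = bacteria with DMSO vehicle only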
AddAB counter: growth loss of phage-infected AddAB-carrying E. coli, confirmation, counter-screen for RecBCD inhibitor project, absorbance, E. coli V3065, T4 phage; shares compounds with phage Ecoli inh; E. coli expressing H. pylori AddAB + T4 phage, OD growth; gene 2 mutant T4, recBCD-deleted host; inhibition, % at 11.9 µM; hit rate 45% among 890; AID 651984, 2013;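 active means mean inhibition above the solvent-only control wells' mean plus 3 SD, cut at about 22% in these data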;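 further: higher means less bacterial growth from phage killing when AddAB is blocked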
* marks the source's active call; other numbers are inactive results; x = not tested or not shown.

SMILES	E coli growth-1	phage Ecoli inh	Tat transport	AddAB inh	E coli growth-2	AddAB confirm	RecBCD counter	Bact viability	RecBCD conf	Ecoli viability	AddAB counter
Cc1ccnc(NC(=O)c2ccc([N+](=O)[O-])o2)c1	33*	13*	-10	27*	0.56	99*	9.8*	30*	8	10	75*
COc1ccccc1NC(c1cccnc1)c1ccc2cccnc2c1O (configuration not stated)	-3	8	-1	6	0.74	x	x	x	x	x	x
C#CCNC(=O)C(Cc1ccc(C(=O)c2ccccc2)cc1)NC(=O)OC(C)(C)C (configuration not stated)	x	x	x	x	0.7	x	x	x	x	x	x
CCOc1ccc(NC(=O)Cn2cc(C(C)=O)c3ccccc32)cc1	-2	3	-6	1	0.73	x	x	x	x	x	x
CC(=O)NC(c1ccco1)c1cc(F)c2cccnc2c1O (configuration not stated)	1	1	-2	-2	0.69	x	x	x	x	x	x
CC(C)C=C1CCCCC1N(C)C(=O)NC(C)C (configuration not stated)	x	x	x	x	0.7	x	x	x	x	x	x
CCCCCCNC(=O)c1cn(CC)c2cc(N3CCN(C)CC3)c(F)cc2c1=O	97*	98*	79*	98*	0.067*	101*	100*	101*	101*	102*	101*
CN1C(=O)C2C(C=Cc3ccccc3)N3C(=O)CN(Cc4ccccn4)C(=O)[C@@]3(C)C2C1=O (some centres not stated)	x	x	x	x	0.68	x	x	x	x	x	x
COc1ccc(C2CC(=O)C=C(c3cccc(F)c3OC)C2)cc1 (configuration not stated)	x	x	x	x	0.7	x	x	x	x	x	x
Fc1ccc(NC(=S)NC2CCN(Cc3ccccc3)CC2)cc1	3	5	-3	2	0.67	x	x	x	x	x	x
Oc1c(C(Nc2ccccn2)c2ccccn2)ccc2cccnc12 (configuration not stated)	14*	16*	3	17*	0.66	7	9.8*	2	5	9	7
CC1=C(C(=O)OCC2CCCO2)C(c2coc3ccc(Cl)cc3c2=O)C2=C(CCCC2=O)N1 (configuration not stated)	1	4	-11	1	0.73	x	x	x	x	x	x
CCCCNC(=O)NCC(=O)Nc1ccc(F)c(F)c1	-2	1	11	-2	0.69	x	x	x	x	x	x
CCc1nnc(NS(=O)(=O)c2ccc(NC(=S)Nc3ccc(F)cc3)cc2)s1	9	16*	6	15*	0.65	-5	1	-1	3	2	8
CCc1ncc(C)[nH]1	-1	2	x	0	x	x	x	x	x	x	x
C=CCOC(=O)C(=O)C=Cc1c(C)n(C)n(-c2ccccc2)c1=O	x	x	x	x	0.66	x	x	x	x	x	x
O=C(Cn1cnc2ccccc21)Nc1ccc(SC(F)F)cc1	13*	17*	-29	15*	0.55	7	13*	10	6	9	11
COc1cccc(/C=N/NC(=O)C(=O)Nc2ccccc2OC(F)(F)C(F)F)c1O	15*	17*	-3	19*	x	10	12*	10	4	4	7
CCC(C)C1COCCS(=O)(=O)N1Cc1ccc(Br)cc1 (configuration not stated)	x	x	x	x	0.65	x	x	x	x	x	x
COc1ccc(C2C=C(C(=O)O)OC(OCc3ccc(CO)cc3)C2)cc1 (configuration not stated)	x	x	x	x	0.71	x	x	x	x	x	x
CC(=O)NC(c1ccccc1)c1cc(Cl)c2cccnc2c1O (configuration not stated)	18*	13*	23	17*	0.63	11	15*	4	5	9	10
Cc1n[nH]c(=S)n(NC(=O)CC(=O)Nn2c(=S)[nH]nc(C)c2=O)c1=O	13*	16*	0	19*	0.64	33*	15*	32*	14*	15	35*
O=[N+]([O-])c1ccc(-c2cnc(NO)nc2)cc1	31*	31*	-3	33*	0.59	42*	30*	40*	31*	36*	45*
Oc1ccc(N=Cc2ccc(O)c(O)c2)cc1	0	x	-6	1	0.68	x	x	x	x	x	x
Cc1cc(C)c2c(N=NN3CCCCC3)[nH]nc2n1	89*	14*	-7	98*	0.65	91*	7.7*	43*	9	10	53*
SMILES	E coli growth-1	phage Ecoli inh	Tat transport	AddAB inh	E coli growth-2	AddAB confirm	RecBCD counter	Bact viability	RecBCD conf	Ecoli viability	AddAB counter
NC1CCN(c2c(F)cc3c(=O)c(C(=O)O)cn(C4CC4)c3c2Cl)C1 (configuration not stated)	98*	99*	149*	97*	0.066*	102*	100*	102*	101*	101*	99*
OCc1ccc(O)c2ncccc12	4	5	-6	-1	0.78	x	x	x	x	x	x
O=C(O)C=CC(=O)O	x	x	x	x	0.68	x	x	x	x	x	x
C[C@H]1COc2c(N3CCN(C)CC3)c(F)cc3c(=O)c(C(=O)O)cn1c23	99*	100*	148*	98*	x	102*	101*	102*	104*	106*	106*
CCCCC(=O)NC(c1ccc(OC)c(OC)c1)c1c(O)ccc2ccccc12 (configuration not stated)	-1	x	4	1	0.65	x	x	x	x	x	x
CC1CCc2cc(F)cc3c(=O)c(C(=O)O)cn1c23 (configuration not stated)	100*	100*	56*	100*	0.062*	99*	31*	100*	102*	103*	102*
CCOC(=O)c1ccc(-c2ccc(C3Nc4ccccc4C(=O)N3O)o2)cc1 (configuration not stated)	22*	24*	1	21*	0.64	20*	21*	18	16*	18	14
Cc1ccc(-c2[nH]c3cc(C(N)=O)ccc3c(=O)c2O)cc1	-4	3	-9	2	x	x	x	x	x	x	x
CCn1cc(C(=O)O)c(=O)c2cc(F)c(N3CCN(C(=S)Nc4ccccc4OC)CC3)cc21	99*	100*	24	98*	0.073*	98*	99*	99*	102*	103*	102*
